Data from PubChem BioAssay AID1159580 (chemical genetic matrix, 2015).
The campaign covered roughly 5,500 compounds. About 2,000 (36%) were called active. Inconclusive results (about 18%) are left out. No stated cut-off is given here; in the data, active means normalized growth mostly below about 0.91 (no sharp cut-off); inconclusive means no clear call, values can overlap the other calls; inactive means mostly above about 0.92. The list shows a part of the results.

Test: chemical genetic growth profiling, strain panel (AID 1159580);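 further: tested at 20 µM; growth read once vehicle control cultures reached saturation at 30 °C; 1 = growth at the plate median or of vehicle wells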
Settings: S. cerevisiae deletion strains, growth OD

Measured: normalized growth

CC1CC[C@@]2(OC1)O[C@H]1CC3C4CC[C@@H]5CC(=O)CC[C@]5(C)C4CC[C@]3(C)[C@H]1[C@@H]2C (stereo not given in full)
inactive: locus YBR021W, strain FUR4, stronger effect = lower value 1.01 | locus YBR229C, strain ROT2, stronger effect = lower value 1.01 | locus YCL029C, strain bik1, stronger effect = lower value 1.01 | locus YDL035C, strain GPR1, stronger effect = lower value 1.05 | locus YDL074C, strain BRE1, stronger effect = lower value 1.04 | locus YDL101C, strain DUN1, stronger effect = lower value 0.975 | locus YDL134C, strain PPH21, stronger effect = lower value 0.982 | locus YDL185W, strain tfp1, stronger effect = lower value 0.982 | locus YDL192W, strain arf1, stronger effect = lower value 1.01 | locus YDR101C, strain arx1, stronger effect = lower value 1.02 | locus YDR150W, strain NUM1, stronger effect = lower value 1 | locus YDR162C, strain NBP2, stronger effect = lower value 1 | locus YDR318W, strain mcm21, stronger effect = lower value 1 | locus YDR388W, stronger effect = lower value 0.993 | locus YDR502C, strain sam2, stronger effect = lower value 0.974 | locus YER110C, stronger effect = lower value 0.994 | locus YER155C, strain BEM2, stronger effect = lower value 0.985 | locus YER167W, strain BCK2, stronger effect = lower value 1 | locus YGL078C, strain dbp3, stronger effect = lower value 0.963 | locus YGL086W, strain mad1, stronger effect = lower value 0.989 | locus YGL248W, strain PDE1, stronger effect = lower value 0.973 | locus YGR078C, strain PAC10, stronger effect = lower value 0.993 | locus YGR135W, strain pre9, stronger effect = lower value 0.948 | locus YGR252W, strain gcn5, stronger effect = lower value 0.997 | locus YHR079C, strain IRE1 (second series), stronger effect = lower value 0.996 | locus YHR094C, strain hxt1, stronger effect = lower value 0.985 | locus YHR129C, strain ARP1, stronger effect = lower value 0.996 | locus YHR200W, strain rpn10, stronger effect = lower value 0.987 | locus YIL066C, strain RNR3, stronger effect = lower value 1.02 | locus YIL073C, strain SPO22, stronger effect = lower value 0.983 | locus YIL125W, strain kgd1, stronger effect = lower value 1 | locus YIR030C, strain dcg1, stronger effect = lower value 0.98 | locus YJL095W, strain BCK1, stronger effect = lower value 0.977 | locus YJL134W, strain LCB3, stronger effect = lower value 0.991 | locus YJL168C, strain set2, stronger effect = lower value 0.986 | locus YJL187C, strain SWE1 (second series), stronger effect = lower value 0.968 | locus YKL009W, strain mrt4, stronger effect = lower value 0.986 | locus YKL068W, stronger effect = lower value 0.985 | locus YKL085W, strain MDH1 (second series), stronger effect = lower value 0.984 | locus YKL085W, strain MDH1, stronger effect = lower value 0.984 | locus YKR001C, strain vps1, stronger effect = lower value 0.986 | locus YLR039C, strain RIC1, stronger effect = lower value 0.996 | locus YLR058C, strain SHM2, stronger effect = lower value 0.999 | locus YLR102C, strain apc9, stronger effect = lower value 0.984 | locus YLR268W, strain sec22, stronger effect = lower value 1.04 | locus YLR342W, strain FKS1 (second series), stronger effect = lower value 1.07 | locus YLR371W, strain rom2, stronger effect = lower value 1.01 | locus YLR418C, strain cdc73, stronger effect = lower value 0.942 | locus YML016C, strain PPZ1, stronger effect = lower value 0.988 | locus YML032C, strain rad52, stronger effect = lower value 1.01 | locus YML124C, strain tub3, stronger effect = lower value 0.995 | locus YMR078C, strain ctf18, stronger effect = lower value 0.985 | locus YMR223W, strain ubp8, stronger effect = lower value 0.996 | locus YMR307W, strain GAS1, stronger effect = lower value 0.94 | locus YNL067W, strain RPL9B, stronger effect = lower value 0.966 | locus YNL233W, strain BNI4, stronger effect = lower value 0.972 | locus YNL250W, strain rad50, stronger effect = lower value 0.929 | locus YNL271C, strain bni1, stronger effect = lower value 0.981 | locus YNL298W, strain CLA4, stronger effect = lower value 1 | locus YNL307C, strain MCK1, stronger effect = lower value 0.986 | locus YNR052C, strain pop2, stronger effect = lower value 0.972 | locus YOL006C, strain TOP1, stronger effect = lower value 1.16 | locus YOL012C, strain htz1 1.11 | locus YOL147C, strain pex11, stronger effect = lower value 1.01 | locus YOR061W, strain CKA2, stronger effect = lower value 1.01 | locus YOR069W, strain VPS5, stronger effect = lower value 0.989 | locus YOR136W, strain idh2, stronger effect = lower value 0.992 | locus YOR144C, strain elg1, stronger effect = lower value 0.992 | locus YOR184W, strain ser1, stronger effect = lower value 1.06 | locus YOR316C, strain cot1, stronger effect = lower value 0.986 | locus YPR119W, strain clb2, stronger effect = lower value 0.985 | locus YPR141C, strain kar3, stronger effect = lower value 0.973 | locus YPR163C, strain tif3, stronger effect = lower value 0.993 | locus YPR167C, strain met16, stronger effect = lower value 0.985 | strain wtn01, stronger effect = lower value 1.01
